Test results: PubChem BioAssay (Tox21)
A number with no mark means an inactive call. Results filed as inconclusive are left out. Entries that show only a call come without a potency. Active and inactive are the calls of the source. Calls come from the whole dose curve; as a rule, active = well fitted curve in the direction sought with a large enough effect in the repeat runs; inconclusive = weak or mixed curves; inactive = no such curve, though single readings can be large; an effect the other way counts as inactive or inconclusive.

How the values were obtained:
[1] = Caspase-3/7 induction in CHO-K1 cells by small molecules, qHTS cell viability counter screen (AID 1346979); note: nearly all actives have a fitted effect of over 35% in size; note: potency is the fitted concentration of half-maximal effect
Procedure, shortened: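 Following a 5hr settling period, CHO-K1 cells at 1,500 per well received DMSO-dissolved compounds. Cell viability was quantified 16hr later by CellTiter-Fluor fluorescence, measured after 1hr with reagent at 37C.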

[2] = Caspase-3/7 induction in CHO-K1 cells by small molecules, qHTS assay (AID 1346980); note: nearly all actives have a fitted effect of over 15% in size; note: potency is the fitted concentration of half-maximal effect
Procedure, shortened: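 Wild-type cells were seeded at 1,500 per well and settled 5 hr at 37 C, 5% CO2, then exposed to DMSO-dissolved compounds for 17 hr. Caspase-Glo 3/7 reagent was added, and luminescence was read after 30min at room temperature.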

[3] = Caspase-3/7 induction in HepG2 cells by small molecules, qHTS cell viability counter screen (AID 1346981); note: nearly all actives have a fitted effect of over 30% in size; note: potency is the fitted concentration of half-maximal effect
Procedure, shortened: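 Wild-type HepG2 cells (2,000/well) were allowed to settle for 5 hr at 37 C, 5% CO2, then dosed with compounds in DMSO by pin transfer. After 16 hr at 37 C, CellTiter-Fluor was added and fluorescence read 1 hr later.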

[4] = target: Nuclear receptor subfamily 1 group I member 2 (Homo sapiens) (UniProt O75469); test: Human pregnane X receptor (PXR) small molecule agonists, qHTS assay (AID 1346982); note: nearly all actives have a fitted effect of over 35% in size; note: potency is the fitted concentration of half-maximal effect
Procedure, shortened: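 PXR-Luc HepG2 cells (CYP3A4 promoter-driven luciferase) were seeded in medium with 5% charcoal-stripped FBS, left 5 hr at 37 C, then exposed to compounds in DMSO for 24 hr. Luminescence was read after ONE-Glo addition.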

[5] = target: Cytochrome P450 2C19 (Homo sapiens) (UniProt P33261); test: Cytochrome P450 Family 2 Subfamily C Member 19 (CYP2C19) small molecule antagonists: luciferase reporter qHTS assay (AID 1671197); note: nearly all actives have a fitted effect of over 65% in size; note: potency is the fitted concentration of half-maximal effect
Procedure, shortened: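 Inhibition of CYP2C19 was scored from loss of luminescence in a P450-Glo proluciferin substrate assay, NADPH-started and run 1 h at 37C, with ketoconazole as positive control.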

[6] = target: Cytochrome P450 2C9 (Homo sapiens) (UniProt P11712); test: Cytochrome P450 Family 2 Subfamily C Member 9 (CYP2C9) small molecule antagonists: luciferase reporter qHTS assay (AID 1671198); note: nearly all actives have a fitted effect of over 50% in size; note: potency is the fitted concentration of half-maximal effect
Procedure, shortened: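 CYP2C9 activity was measured with a P450-Glo proluciferin substrate. Enzyme–substrate mix was held with compound for 10 min at room temperature, then NADPH regeneration solution was added for 1 h at 37C. Luciferin product was read as luminescence.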

[7] = target: Cytochrome P450 1A2 (Homo sapiens) (UniProt P05177); test: Cytochrome P450 Family 1 Subfamily A Member 2 (CYP1A2) small molecule antagonists: luciferase reporter qHTS assay (AID 1671199); note: nearly all actives have a fitted effect of over 50% in size; note: potency is the fitted concentration of half-maximal effect
Procedure, shortened: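 Human CYP1A2 activity measured with a P450-Glo proluciferin substrate; compounds in DMSO preincubated 10 min at room temperature with enzyme-substrate mix, then NADPH regeneration system added for 1 h. Luciferin detection reagent, 20 min, luminescence read.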

[8] = target: Voltage-gated inwardly rectifying potassium channel KCNH2 (Homo sapiens) (UniProt Q12809); test: Human Ether-a-go-go-Related Gene (hERG) channel small molecule antagonists: fluorescence cell-based qHTS assay (AID 1671200); note: nearly all actives have a fitted effect of over 50% in size; note: potency is the fitted concentration of half-maximal effect
Procedure, shortened: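 In this thallium-flux screen, overnight-cultured U2OS cells bearing the channel are dye-loaded in darkness for an hour, rested 10 min at room temperature, and then monitored kinetically at 480/540 nm for two minutes post-stimulus.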

[9] = target: Cytochrome P450 3A4 (Homo sapiens) (UniProt P08684); test: Cytochrome P450 Family 3 Subfamily A Member 4 (CYP3A4) small molecule antagonists: luciferase reporter qHTS assay (AID 1671201); note: nearly all actives have a fitted effect of over 50% in size; note: potency is the fitted concentration of half-maximal effect
Procedure, shortened: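 CYP3A4 activity was followed with a P450-Glo proluciferin substrate. Test compounds in DMSO were preincubated 10 min; NADPH regeneration then ran 1 h, and light output was read 20 min after detection reagent.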

[10] = target: Cytochrome P450 2D6 (Homo sapiens) (UniProt P10635); test: Cytochrome P450 Family 2 Subfamily D Member 6 (CYP2D6) small molecule antagonists: luciferase reporter qHTS assay (AID 1671196); note: nearly all actives have a fitted effect of over 50% in size; note: potency is the fitted concentration of half-maximal effect
Procedure, shortened: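 CYP2D6 enzyme–substrate mix was held with compound for 10 min at room temperature, then NADPH regeneration solution was added and the reaction ran 1 h at room temperature. Luciferin product was detected by luminescence after 20 min with detection reagent.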

[11] = target: Nuclear receptor subfamily 1 group I member 2 (Homo sapiens) (UniProt O75469); test: CYP3A4 induction through human pregnane X receptor (PXR) by small molecules, qHTS assay (AID 1346984); note: nearly all actives have a fitted effect of over 40% in size
Procedure, shortened: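 DPX-2 cells (HepG2 co-transfected with PXR and CYP3A4 promoter-luciferase) treated with compounds 24 h at 37C; luciferin-IPA CYP3A4 substrate 3uM final added for 3 h, then One-Glo; luminescence read. qHTS format.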

[12] = target: Nuclear receptor subfamily 1 group I member 2 (Homo sapiens) (UniProt O75469); test: Human pregnane X receptor (PXR) activation by small molecules, qHTS assay (AID 1346985); note: nearly all actives have a fitted effect of over 40% in size; note: potency is the fitted concentration of half-maximal effect
Procedure, shortened: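 DPX-2 cells (HepG2 co-transfected with a PXR response element and a CYP3A4-promoter luciferase construct) were seeded at 2,000 per well, rested 5 hr at 37C, then exposed to DMSO-dissolved compounds for 24 hr. Activation was read as luciferase luminescence.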

[13] = target: Nuclear receptor subfamily 1 group I member 2 (Rattus norvegicus) (UniProt Q9R1A7); test: Rat pregnane X receptor (rPXR) activation by small molecules, qHTS assay (AID 1346983); conditions: rPXR luciferase reporter cells, One-Glo luminescence, 24 h; max activation: stronger effect = higher value; note: nearly all actives have a fitted effect of over 20% in size
Procedure, shortened: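 Cell-based rPXR luciferase reporter assay, 2,000 cells per well, rested 5hr at 37 C before compound addition in DMSO, then 24 hr at 37 C. One-Glo reagent was added and luminescence read after 30 min at room temperature.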

Chain of Cytochrome P450 2D6 (Homo sapiens) (P10635 whole entry, looked up): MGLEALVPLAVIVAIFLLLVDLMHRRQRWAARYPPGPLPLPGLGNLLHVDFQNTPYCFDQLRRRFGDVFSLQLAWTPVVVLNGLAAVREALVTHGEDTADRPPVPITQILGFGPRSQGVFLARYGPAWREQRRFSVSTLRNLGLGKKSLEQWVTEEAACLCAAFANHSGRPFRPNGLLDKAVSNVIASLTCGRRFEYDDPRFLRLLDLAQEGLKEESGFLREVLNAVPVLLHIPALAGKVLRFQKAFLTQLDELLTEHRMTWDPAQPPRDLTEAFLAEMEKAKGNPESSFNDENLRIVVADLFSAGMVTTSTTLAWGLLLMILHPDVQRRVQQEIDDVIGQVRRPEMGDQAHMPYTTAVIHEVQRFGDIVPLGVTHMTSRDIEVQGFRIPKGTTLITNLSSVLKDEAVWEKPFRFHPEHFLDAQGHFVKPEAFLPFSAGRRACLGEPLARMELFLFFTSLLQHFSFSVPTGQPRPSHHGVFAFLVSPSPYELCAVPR
Chain of Nuclear receptor subfamily 1 group I member 2 (Homo sapiens) (O75469 whole entry, looked up): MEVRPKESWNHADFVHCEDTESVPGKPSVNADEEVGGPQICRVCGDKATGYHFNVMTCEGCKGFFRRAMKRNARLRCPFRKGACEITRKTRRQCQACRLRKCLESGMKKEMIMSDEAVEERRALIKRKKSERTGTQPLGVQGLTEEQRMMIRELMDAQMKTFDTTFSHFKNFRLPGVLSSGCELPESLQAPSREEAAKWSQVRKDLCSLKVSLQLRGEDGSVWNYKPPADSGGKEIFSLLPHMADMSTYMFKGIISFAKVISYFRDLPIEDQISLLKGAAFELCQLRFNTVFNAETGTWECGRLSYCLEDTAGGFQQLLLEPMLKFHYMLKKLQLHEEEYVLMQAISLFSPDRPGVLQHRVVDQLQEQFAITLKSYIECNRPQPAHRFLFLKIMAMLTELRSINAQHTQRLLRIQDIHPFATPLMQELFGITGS
Chain of Nuclear receptor subfamily 1 group I member 2 (Rattus norvegicus) (Q9R1A7 whole entry, looked up): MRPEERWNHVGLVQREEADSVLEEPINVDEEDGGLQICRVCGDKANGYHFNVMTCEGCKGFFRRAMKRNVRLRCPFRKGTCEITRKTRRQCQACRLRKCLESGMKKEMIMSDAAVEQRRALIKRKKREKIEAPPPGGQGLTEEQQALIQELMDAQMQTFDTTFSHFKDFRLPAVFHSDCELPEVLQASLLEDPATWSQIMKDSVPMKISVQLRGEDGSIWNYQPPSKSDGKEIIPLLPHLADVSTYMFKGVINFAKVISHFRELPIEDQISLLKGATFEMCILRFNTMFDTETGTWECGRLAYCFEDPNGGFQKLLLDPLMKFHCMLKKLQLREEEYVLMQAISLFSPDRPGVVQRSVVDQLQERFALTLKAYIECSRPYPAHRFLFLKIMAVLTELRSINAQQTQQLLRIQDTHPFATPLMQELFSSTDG
Chain of Cytochrome P450 2C19 (Homo sapiens) (P33261 whole entry, looked up): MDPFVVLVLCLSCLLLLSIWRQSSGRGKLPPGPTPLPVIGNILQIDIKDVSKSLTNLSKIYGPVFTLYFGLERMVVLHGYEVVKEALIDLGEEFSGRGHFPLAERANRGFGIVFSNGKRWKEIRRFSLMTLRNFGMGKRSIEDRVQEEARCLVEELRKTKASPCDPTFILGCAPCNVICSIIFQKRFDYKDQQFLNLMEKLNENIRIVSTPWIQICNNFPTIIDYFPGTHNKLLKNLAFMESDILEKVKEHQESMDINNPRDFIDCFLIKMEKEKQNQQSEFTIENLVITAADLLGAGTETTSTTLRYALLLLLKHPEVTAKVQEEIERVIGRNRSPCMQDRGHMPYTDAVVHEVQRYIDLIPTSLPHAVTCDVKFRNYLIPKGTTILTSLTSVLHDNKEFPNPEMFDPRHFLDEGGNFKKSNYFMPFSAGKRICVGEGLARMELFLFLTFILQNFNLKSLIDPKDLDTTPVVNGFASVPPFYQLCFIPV
Chain of Cytochrome P450 2C9 (Homo sapiens) (P11712 whole entry, looked up): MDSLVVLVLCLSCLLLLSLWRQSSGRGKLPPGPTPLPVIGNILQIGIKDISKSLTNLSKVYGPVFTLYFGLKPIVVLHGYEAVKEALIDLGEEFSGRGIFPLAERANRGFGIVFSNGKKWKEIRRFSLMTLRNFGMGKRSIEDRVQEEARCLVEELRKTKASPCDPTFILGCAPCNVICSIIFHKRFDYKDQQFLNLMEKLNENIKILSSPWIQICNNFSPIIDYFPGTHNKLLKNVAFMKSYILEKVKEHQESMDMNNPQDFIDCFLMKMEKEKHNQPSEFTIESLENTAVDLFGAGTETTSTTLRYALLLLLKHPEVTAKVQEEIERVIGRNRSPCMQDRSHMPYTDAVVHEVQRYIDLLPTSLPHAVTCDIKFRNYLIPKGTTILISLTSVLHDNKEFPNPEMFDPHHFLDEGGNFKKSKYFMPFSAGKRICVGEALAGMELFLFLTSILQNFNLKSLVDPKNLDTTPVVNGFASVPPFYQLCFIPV
Chain of Voltage-gated inwardly rectifying potassium channel KCNH2 (Homo sapiens) (Q12809 whole entry, looked up): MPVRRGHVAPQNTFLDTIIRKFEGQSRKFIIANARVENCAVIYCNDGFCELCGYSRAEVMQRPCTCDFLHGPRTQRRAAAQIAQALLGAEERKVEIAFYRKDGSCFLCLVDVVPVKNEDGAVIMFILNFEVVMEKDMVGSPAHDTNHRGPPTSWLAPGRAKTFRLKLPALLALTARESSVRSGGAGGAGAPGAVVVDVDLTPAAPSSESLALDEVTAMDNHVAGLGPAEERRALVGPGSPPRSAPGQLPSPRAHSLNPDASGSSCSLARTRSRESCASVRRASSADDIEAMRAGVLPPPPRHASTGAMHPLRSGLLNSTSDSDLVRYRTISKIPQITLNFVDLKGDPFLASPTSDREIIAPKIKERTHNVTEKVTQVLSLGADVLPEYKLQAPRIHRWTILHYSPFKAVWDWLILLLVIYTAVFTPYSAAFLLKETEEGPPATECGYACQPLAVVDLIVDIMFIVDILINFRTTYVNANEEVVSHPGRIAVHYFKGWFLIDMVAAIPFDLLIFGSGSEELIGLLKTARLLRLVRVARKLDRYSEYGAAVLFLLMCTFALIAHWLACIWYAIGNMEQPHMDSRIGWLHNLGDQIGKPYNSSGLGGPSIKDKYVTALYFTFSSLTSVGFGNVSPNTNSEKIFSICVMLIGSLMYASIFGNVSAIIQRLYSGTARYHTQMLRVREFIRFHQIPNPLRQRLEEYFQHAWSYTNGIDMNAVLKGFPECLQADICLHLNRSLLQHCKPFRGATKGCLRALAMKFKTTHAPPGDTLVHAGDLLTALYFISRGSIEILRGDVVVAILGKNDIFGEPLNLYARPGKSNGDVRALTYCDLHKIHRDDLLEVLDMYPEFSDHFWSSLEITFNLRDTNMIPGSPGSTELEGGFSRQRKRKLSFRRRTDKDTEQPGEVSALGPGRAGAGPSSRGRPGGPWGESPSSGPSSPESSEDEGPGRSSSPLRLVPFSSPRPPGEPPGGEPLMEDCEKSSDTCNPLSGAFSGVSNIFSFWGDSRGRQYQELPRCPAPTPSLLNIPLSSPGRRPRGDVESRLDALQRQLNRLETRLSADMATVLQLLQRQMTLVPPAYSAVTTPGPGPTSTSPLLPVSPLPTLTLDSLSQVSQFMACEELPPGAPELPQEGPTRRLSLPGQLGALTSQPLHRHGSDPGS
Chain of Cytochrome P450 3A4 (Homo sapiens) (P08684 whole entry, looked up): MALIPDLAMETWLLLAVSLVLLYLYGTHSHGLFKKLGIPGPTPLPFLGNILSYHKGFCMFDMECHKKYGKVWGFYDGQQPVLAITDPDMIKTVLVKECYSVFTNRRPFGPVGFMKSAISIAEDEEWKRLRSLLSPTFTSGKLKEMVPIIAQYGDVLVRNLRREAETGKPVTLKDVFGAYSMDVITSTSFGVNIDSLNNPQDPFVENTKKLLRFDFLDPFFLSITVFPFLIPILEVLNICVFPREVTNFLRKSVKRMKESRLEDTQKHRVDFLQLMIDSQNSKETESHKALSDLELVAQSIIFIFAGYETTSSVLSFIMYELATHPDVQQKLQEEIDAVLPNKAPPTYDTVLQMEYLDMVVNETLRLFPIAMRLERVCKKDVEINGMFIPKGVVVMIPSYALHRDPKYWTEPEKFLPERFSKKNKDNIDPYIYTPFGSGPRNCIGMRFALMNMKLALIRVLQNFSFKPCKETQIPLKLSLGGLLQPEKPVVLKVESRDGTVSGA
Chain of Cytochrome P450 1A2 (Homo sapiens) (P05177 whole entry, looked up): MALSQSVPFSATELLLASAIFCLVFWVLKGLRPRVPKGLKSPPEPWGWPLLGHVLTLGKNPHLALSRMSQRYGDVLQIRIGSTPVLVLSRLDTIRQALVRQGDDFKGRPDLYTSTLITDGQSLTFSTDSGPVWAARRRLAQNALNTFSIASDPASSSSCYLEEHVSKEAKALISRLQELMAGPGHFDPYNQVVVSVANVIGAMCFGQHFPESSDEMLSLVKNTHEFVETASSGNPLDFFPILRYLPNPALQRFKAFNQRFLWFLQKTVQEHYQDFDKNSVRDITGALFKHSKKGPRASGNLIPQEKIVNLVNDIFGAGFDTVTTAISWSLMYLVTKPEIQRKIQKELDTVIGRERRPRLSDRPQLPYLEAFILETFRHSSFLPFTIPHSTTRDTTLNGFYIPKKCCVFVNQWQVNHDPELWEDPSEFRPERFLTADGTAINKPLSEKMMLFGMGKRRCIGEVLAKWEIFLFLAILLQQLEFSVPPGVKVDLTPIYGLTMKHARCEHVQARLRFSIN

SMILES | Potency [1] | Potency [2] | Potency [3] | Potency [4] | Potency [5] | Potency [6] | Potency [7] | Potency [8] | Potency [9] | Potency [10] | Potency [11] | Potency [12] | max activation [13]
CO[Si](CCC1CCC2OC2C1)(OC)OC (stereo not given) | inactive | inactive | inactive | inactive | inactive | inactive | inactive | inactive | inactive |  |  |  | 
CC(C)(C)C1=CC(=O)C=C(C(C)(C)C)C1=O | inactive | inactive | inactive | inactive | 3.17 µM (active) |  |  | inactive | inactive | inactive |  |  | 
CC(C)=CCCC(C)CCOC(=O)C(C)C (stereo not given) | inactive | inactive | inactive | inactive | 79.6 µM (active) |  | inactive | inactive |  | inactive |  |  | 
C/C=C/C=N/NC(=O)c1ccncc1 |  |  |  |  |  |  |  |  |  |  | inactive | inactive | 
COc1ccccc1OCCNCC(O)COc1cccc2[nH]c3ccccc3c12 (stereo not given) | 29.8 µM (active) | inactive |  | 8.41 µM (active) | 5.49 µM (active) |  | 8.12 µM (active) |  |  | 1.55 µM (active) |  | 22.4 µM (active) | 7.65%
O=C1OC(OC(=O)c2cccnc2Nc2cccc(C(F)(F)F)c2)c2ccccc21 (stereo not given) | inactive | inactive |  | inactive |  | 6.17 µM (active) | 9.77 µM (active) |  | inactive | inactive | inactive | inactive | -3.51%
O=C1NCCN1CCN1CCC(c2cn(-c3ccc(F)cc3)c3ccc(Cl)cc23)CC1 | 26.6 µM (active) | 26.6 µM (active) | 29.8 µM (active) |  | inactive | inactive | inactive |  |  | 4.36 µM (active) |  |  | 
CCCC(CC)CCCCCCCN (stereo not given) | inactive | inactive | inactive |  | 0.365 µM (active) | 25.8 µM (active) | 5.15 µM (active) | 28.2 µM (active) | 3.25 µM (active) | 0.817 µM (active) |  |  | 
Cc1ccc(-n2[nH]c(C)c(N=Nc3cccc(-c4cccc(C(=O)O)c4)c3O)c2=O)cc1C | 26.6 µM (active) | inactive |  | inactive | inactive |  | inactive | inactive | inactive |  |  |  | 
c1cc2c3c(c1)ccc1cccc(c13)C2 | inactive | inactive | inactive |  | 40.8 µM (active) |  | 3.63 µM (active) | inactive | inactive |  |  |  | 
SCCCCCCCCS | inactive | inactive |  | inactive | inactive | inactive | inactive | inactive | inactive | inactive |  |  | 
N#CSCSc1nc2ccccc2s1 | 17.2 µM (active) | 6.86 µM (active) |  | 7.7 µM (active) | 39.9 µM (active) | 31.7 µM (active) | 5.64 µM (active) | inactive | inactive | 10 µM (active) |  |  | 
O=C(Oc1ccccc1)c1cccc(C(=O)Oc2ccccc2)c1 | 51.2 µM (active) | inactive |  | 0.456 µM (active) | 2.98 µM (active) | 7.48 µM (active) |  |  | inactive | 28.9 µM (active) |  |  | 
C=C[C@](C)(O)CC[C@@H]1[C@@]2(C)CCCC(C)(C)[C@@H]2CC[C@@]1(C)O | 54.5 µM (active) | inactive |  | 9.69 µM (active) | 1 µM (active) | 3.17 µM (active) | 31.7 µM (active) |  | 5.03 µM (active) |  |  |  | 
O=C(O)CCn1c2c(c3ccccc31)C[C@H](NS(=O)(=O)c1ccc(F)cc1)CC2 | inactive | inactive | inactive |  | inactive | 17.4 µM (active) | inactive | inactive |  | inactive |  |  | 
CNC(=O)c1cc(Oc2ccc(NC(=O)Nc3ccc(Cl)c(C(F)(F)F)c3)cc2)ccn1 | 26.6 µM (active) | inactive |  | inactive | 27.5 µM (active) | 17.4 µM (active) | inactive |  |  |  |  | inactive | -24.5%
O=C(c1ccccc1)c1cc(Cl)ccc1O | inactive | inactive | inactive |  | 1.9 µM (active) | 33.8 µM (active) | 12 µM (active) |  | inactive |  |  |  | 
ClC/C=C\CCl | inactive | inactive | inactive |  | 33.1 µM (active) | inactive | 11.7 µM (active) | inactive | inactive |  |  |  | 
C/C=C/C(=O)C1=C(C)CCCC1(C)C | inactive | inactive | inactive |  | 79.6 µM (active) | inactive | inactive | inactive |  | inactive |  |  | 
C=C1C(C)(C)[C@@]2(Cl)C(Cl)[C@]1(Cl)C(Cl)(Cl)C2(Cl)Cl (stereo not given in full) | 60 µM (active) | 60 µM (active) |  | 10.7 µM (active) | 1.96 µM (active) | 13.9 µM (active) | 39.2 µM (active) | 27 µM (active) | 0.985 µM (active) | 31.1 µM (active) |  |  | 
Brc1ccccc1-c1ccccc1 | inactive | inactive | inactive |  |  |  | 16.6 µM (active) | 31.4 µM (active) | inactive | 75.4 µM (active) |  |  | 
C=CC(=O)OCC(O)COc1ccccc1 (stereo not given) | 61.1 µM (active) | inactive |  | inactive | 35.6 µM (active) |  | 35.6 µM (active) | inactive | inactive | inactive |  |  | 
